Test results published in PubChem BioAssay (NCATS).
Where “and” joins values, the source holds several entries; their conditions need not be identical. Identical values can stand only once. Inconclusive results are not listed. Calls of active or inactive are those of the source. Unless noted, calls follow the shape of the full dose curve.

What was measured:
[1] = Primary qHTS for inhibitors of SARS-S pseudo-typed particle cell entry (AID 1479145); conditions: outcome: dose series up to 57.1 µM unless noted; also: nearly all actives have a fitted effect of over 45% in size
[2] = Primary qHTS for Huh7 cytotoxicity: counterscreen for inhibitors of MERS-S pseudotyped particle cell entry (AID 1479147); conditions: outcome: dose series up to 57.1 µM unless noted
[3] = Primary qHTS for inhibitors of MERS-S pseudo-typed particle cell entry (AID 1479149); conditions: outcome: dose series up to 57.1 µM unless noted; also: nearly all actives have a fitted effect of over 60% in size
[4] = Primary qHTS for Vero E6 cytotoxicity: counterscreen for inhibitors of SARS-S pseudo-typed particle cell entry (AID 1479150); conditions: outcome: dose series up to 57.1 µM unless noted
[5] = Cytotoxicity counterscreen for inhibitors of SARS-CoV-2 cell entry (AID 1645845); conditions: outcome: dose series up to 57.1 µM unless noted; also: nearly all actives have a fitted effect of over 50% in size
In short: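 48 h compound treatment (after 1 h preincubation), HEK293-ACE2 cells, 37 C/5% CO2; ATP luminescence endpoint; normalized to cell wells and media blanks.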

[6] = Primary qHTS to identify inhibitors of SARS-CoV-2 cell entry (AID 1645846); conditions: SARS-CoV-2 pseudovirus cell entry assay, luminescence; activity change, negative = inhibition: at 57.1 µM (top of the series) unless noted; also: nearly all actives have a fitted effect of over 45% in size
In short: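 Luminescence readout (Bright-Glo luciferase) 48 h after pseudoparticle addition. HEK293-ACE2 cells, 1500/well; compound pre-incubation 1 h; Normalized to spike PP and bald PP.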

[7] = KB-8-5-11 P-gp reporter qHTS against the NCATS DSHEA and TCM libraries (AID 1919977; active = well fitted curve in the direction sought with a large enough effect; an effect the other way counts as inactive or inconclusive)
In short: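 P-gp-overexpressing KB-8-5-11 cells (500/well) were plated in colchicine-free DMEM with 10% FBS, attached ~4 h, then exposed to substance titrations for ~72 h at 37C. Viability was read by CellTiter-Glo luminescence.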

[8] = molecular target: Phospholipid hydroperoxide glutathione peroxidase GPX4 (Homo sapiens) (UniProt P36969); assay: Primary qHTS Assay for Inhibitors of Recombinant Selenoprotein Glutathione Peroxidase 4 (GPX4) (AID 1845192; active = well fitted curve in the direction sought with a large enough effect; an effect the other way counts as inactive or inconclusive; also: nearly all actives have a fitted effect of over 65% in size)
Chain of Phospholipid hydroperoxide glutathione peroxidase GPX4 (Homo sapiens) (P36969 whole entry, looked up): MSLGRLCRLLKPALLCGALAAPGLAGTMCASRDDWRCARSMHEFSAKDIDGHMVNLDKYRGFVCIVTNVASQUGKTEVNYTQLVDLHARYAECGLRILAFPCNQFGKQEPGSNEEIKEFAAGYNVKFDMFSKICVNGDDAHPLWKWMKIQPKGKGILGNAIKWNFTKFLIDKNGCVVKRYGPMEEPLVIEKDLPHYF
In short: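 NADPH consumption, followed by fluorescence at 340/450 nm between 0 and 15 min, reports GPX4 activity via coupled glutathione reductase (100 nM). Enzyme 200 nM was pre-exposed to compound 30 min; 0.5 mM cumene hydroperoxide and 1 mM GSH served as substrates.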

[9] = VSVG counterscreen qHTS to identify inhibitors of SARS-CoV-2 cell entry (AID 1645847); also: potency is read from the fitted curve at half-maximal effect; nearly all actives have a fitted effect of over 65% in size
In short: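 HEK293-ACE2 cells (Expi293F stably expressing human ACE2) were pretreated with compound for 1 h at 37 °C, then infected with MLV-based VSV-G pseudotyped particles for 48 h. Luciferase luminescence was normalized to VSV-G PP and bald PP wells.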

[10] = molecular target: Glutathione peroxidase 1 (Homo sapiens) (UniProt P07203); assay: Primary qHTS Assay for Inhibitors of Recombinant Selenoprotein Glutathione Peroxidase 1 (GPX1) (AID 1845191; active = well fitted curve in the direction sought with a large enough effect; an effect the other way counts as inactive or inconclusive; also: nearly all actives have a fitted effect of over 65% in size)
Chain of Glutathione peroxidase 1 (Homo sapiens) (P07203 whole entry, looked up): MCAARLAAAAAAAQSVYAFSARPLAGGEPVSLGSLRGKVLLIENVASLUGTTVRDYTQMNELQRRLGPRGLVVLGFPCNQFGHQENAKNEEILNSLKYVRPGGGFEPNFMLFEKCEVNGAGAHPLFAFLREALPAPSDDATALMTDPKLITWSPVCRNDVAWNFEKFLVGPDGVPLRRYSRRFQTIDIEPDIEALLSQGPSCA
In short: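 10 nM GPX1 + cpd, 30 min RT; start w/ 1 mM GSH, 0.5 mM cumene hydroperoxide, 0.5 mM NADPH, 100 nM GR, 0.01% BSA; buffer 50 mM Tris-HCl pH 7.5, 2 mM EDTA, 150 mM NaCl; Fl 340/450, 0 & 15 min.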

CCCCCCCCCCCC(=O)OCN1C(=O)CCc2ccc(OCCCCN3CCN(c4cccc(Cl)c4Cl)CC3)cc21
inactive: Potency [1] | Potency [2] | Potency [3] | Potency [4] | Potency [5]
-17.3% [at 19 µM]: activity change, negative = inhibition [6]

C[C@]12CCC3c4ccc(OS(=O)(=O)O)cc4CCC3C1CCC2=O (stereo partly drawn)
inactive: Potency [1] | Potency [2] | Potency [3] | Potency [4] | Potency [5]
-13.1%: activity change, negative = inhibition [6]

C[C@H](CCC(=O)O)[C@H]1CC[C@H]2[C@@H]3CC[C@@H]4C[C@H](O)CC[C@]4(C)[C@@H]3C[C@H](O)[C@]12C
inactive: Potency [1] | Potency [2] | Potency [3] | Potency [4] | Potency [5] | Potency [6]

C[C@H]1C[C@@H]2[C@H]([C@@H](O)C[C@@]3(C)[C@H]2CC[C@]3(O)C(=O)COC(=O)CCC(=O)O)[C@@]2(C)C=CC(=O)C=C12
-18.6%: activity change, negative = inhibition [6]
inactive: Potency [1] | Potency [2] | Potency [3] | Potency [4] | Potency [5]

O=S(=O)(O)CC(S)CS (stereo not drawn)
inactive: Potency [1] | Potency [2] | Potency [3] | Potency [4] | Potency [5] | Potency [6]

CC1(C)S[C@H]2[C@H](NC(=O)[C@@H](N)c3ccc(O)cc3)C(=O)N2[C@H]1C(=O)O
-1.08% and -18.3%: activity change, negative = inhibition [6]
inactive: Potency [1] | Potency [2] | Potency [3] | Potency [4] | Potency [5]

CC(O)C(CO)NC(=O)C1CSSCC(NC(=O)C(N)Cc2ccccc2)C(=O)NC(Cc2ccccc2)C(=O)NC(Cc2c[nH]c3ccccc23)C(=O)NC(CCCCN)C(=O)NC(C(C)O)C(=O)N1 (stereo not drawn)
-15.6% [at 27.1 µM]: activity change, negative = inhibition [6]
inactive: Potency [1] | Potency [2] | Potency [3] | Potency [4] | Potency [5]

COc1ccc(C(=O)N2CCN(c3ccc4c(c3)CCC(=O)N4)CC2)cc1OC
3.69% and -19.3%: activity change, negative = inhibition [6]
inactive: Potency [1] | Potency [2] | Potency [3] | Potency [4] | Potency [5]

CC(C)=CCC/C(C)=C/C=C/C(C)=C/C=C/C(C)=C/C=C/C=C(C)/C=C/C=C(C)/C=C/C=C(\C)CCC=C(C)C
inactive: Potency [1] | Potency [2] | Potency [3] | Potency [4] | Potency [5] | Potency [7]

CCC[C@@H]1CC(=O)N([C@@H](CC)C(N)=O)C1
inactive: Potency [1] | Potency [2] | Potency [3] | Potency [4] | Potency [5] | Potency [8]
-22.5%: activity change, negative = inhibition [6]

CO[C@@H]1[C@H](C)OC(O[C@H]2CC(Oc3cc4cc5c(c(O)c4c(O)c3C)C(=O)[C@@H](OC3C[C@@H](OC4C[C@H](OC6C[C@](C)(O)[C@@H](OC(C)=O)[C@H](C)O6)[C@@H](O)[C@H](C)O4)[C@H](O)[C@@H](C)O3)[C@H]([C@@H](OC)C(=O)[C@@H](O)[C@H](C)O)C5)O[C@@H](C)[C@H]2OC(C)=O)C[C@@H]1O (stereo partly drawn)
active: Potency [9] 48.2 nM
inactive: Potency [1] | Potency [2] | Potency [3] | Potency [4] | Potency [5] | Potency [10]
